Reference: PubChem BioAssay AID1117319 (Southern Research Institute, 2015)
Out of some 260,000 compounds screened, about 1,500 (0.58%) were called active. Not shown: some 5% with an inconclusive outcome.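 How the source made its calls: active means inhibition above a set limit at one or more doses, reproduced on every date tested; inconclusive means results disagree between test dates, or hit never tested in dose response; inactive means the rest.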 Not all results are given here. Measured potencies and affinities stand elsewhere.

What follows are compounds tested against Virion infectivity factor (Human immunodeficiency virus type 1 group M subtype B (isolate BH10)) + Virion infectivity factor (Human immunodeficiency virus type 1 group M subtype B (isolate BRU/LAI)) + Virion infectivity factor (Human immunodeficiency virus type 1 group M subtype B (isolate PCV12)) + Virion infectivity factor (Human immunodeficiency virus type 1 group M subtype B (isolate HXB2)) + DNA dC->dU-editing enzyme APOBEC-3G (Homo sapiens) (UniProt P69720+P69721+P69722+P69723+Q9HC16) (assay: HIV-1 Vif–A3G interaction blockers – biochemical, TR-FRET, GST-Vif 1-94, biotin-A3G peptide, dose response retest, primary screen (AID 1117319;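 further: Vif residues 1-94 fused to GST binding biotinylated APOBEC3G peptide 110-148; 0% = full assay without inhibitor and 100% = GST in place of GST-Vif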)). Settings: TR-FRET GST-Vif / biotin-A3G peptide binding; hits give high values.
With Cc1ccc(OCCNC(=O)c2ccccc2N)cc1 the inhibition was 8.93% (inactive).
CC(=O)C1=C(c2ccccc2)NC(=O)NC1c1ccccc1OCC(=O)Nc1ccccc1 (centres undefined) was tested, and the inhibition was -2.45% (inactive).
For S=C(NCCc1ccccc1)Nc1ncccn1, the inhibition was 4.03% (inactive).
In the case of O=C(N/N=C/c1ccc[nH]1)c1ccc(COc2cccc3cccnc23)cc1, the inhibition is reported as 9.25% (inactive).
For O=C1CCC/C(=N\NC(=O)c2ccc(CSc3cccc4cccnc34)cc2)C1, the inhibition was 5.86% (inactive).
CC(Nc1nc(-c2ccccc2O)nc2ccccc12)c1ccccc1 (centres undefined) was tested, and the inhibition was 4.08% (inactive).
In the case of CCOc1ccc(-c2cc(N3C(=O)Nc4ccccc4N3O)on2)cc1, the inhibition is reported as 19.2% (inactive).
In the case of COc1c(O)c(O)c2oc(-c3ccccc3)cc(=O)c2c1OC, the inhibition is reported as -3.24% (inactive).
With O=c1cc(-c2ccc(O)cc2)oc2ccc(O)cc12 the inhibition was 28.2% (inactive).
O=C(O)c1ccccc1C(=O)NC1CCCc2ccccc21 (centres undefined) was tested, and the inhibition was -5.37% (inactive).
For Cc1cc(C)c(NC(=O)CN(C)CC(=O)N(C)CC(=O)Nc2c(Cl)cccc2Cl)c(C)c1, the inhibition was -11.3% (inactive).
With COc1ccc(CCNC(=O)COC(=O)/C=C/c2cccs2)cc1 the inhibition was 8.83% (inactive).
With Cc1nn(-c2ccccn2)c2c1-c1nc(N)ncc1CC2 the inhibition was 5.31% (inactive).
With C=C(C)C1Cc2c(C)nn(-c3ccccn3)c2C1 (centres undefined) the inhibition was -1.81% (inactive).
With Nc1nc(SCC(=O)c2c(N)n(Cc3ccccc3)c(=O)[nH]c2=O)n[nH]1 the inhibition was -2.67% (inactive).
CCCC(=O)NC(Nc1c(C)n(C)n(-c2ccccc2)c1=O)C(Cl)(Cl)Cl (centres undefined) was tested, and the inhibition was -6.76% (inactive).
With COc1ccc(CNS(=O)(=O)c2c(C)[nH]c(C)c2C(=O)N2CCCCC2)cc1 the inhibition was -4.48% (inactive).
For CCOC(=O)Cc1cc(=O)n2[nH]c(-c3ccccc3)cc2n1, the inhibition was 3.98% (inactive).
For CCOC(=O)Cc1cc(=O)n2[nH]c(C(C)(C)C)cc2n1, the inhibition was 2.01% (inactive).
For O=Cc1cc(N=Nc2cccc(C(=O)O)c2)ccc1O, the inhibition was 8.26% (inactive).
O=C1CCCC(O)=C1N=Nc1cccc(S(=O)(=O)N2CCOCC2)c1 was tested, and the inhibition was -9.52% (inactive).
With O=C1CCCC(O)=C1N=Nc1ccc2ncsc2c1 the inhibition was 1.8% (inactive).
For CC(=O)N1CCc2cc(N=NC3=C(O)CCCC3=O)ccc21, the inhibition was 11.2% (inactive).
For O=C1CCCC(O)=C1N=Nc1ccc(Cl)c(Cl)c1, the inhibition was -7.94% (inactive).
Cc1nc2ccc(N=NC3=C(O)CCCC3=O)cc2s1 was tested, and the inhibition was 19.7% (inactive).
In the case of O=C(O)c1cccc(N=NN2CCOCC2)c1, the inhibition is reported as 0.39% (inactive).
With CC1(C)CC(=O)C(N=Nc2ccc(S(=O)(=O)N3CCOCC3)cc2)=C(O)C1 the inhibition was 4.95% (inactive).
Cc1cc(C)c2c(N)c(C(=O)N3CCc4ccccc4C3)sc2n1 was tested, and the inhibition was 2.97% (inactive).
For O=C(CSc1ccccc1C(=O)O)NC12CC3CC(CC(C3)C1)C2, the inhibition was -8.39% (inactive).
In the case of COC(=O)C1=C(C)OC(N)=C(C#N)C1c1ccsc1 (centres undefined), the inhibition is reported as -0.64% (inactive).
O=C(/C=C/c1ccc(F)cc1)Nc1cccc(S(=O)(=O)N2CCOCC2)c1 was tested, and the inhibition was -3.16% (inactive).
For Cc1ccc(/C=C/C(=O)Nc2ccc(S(N)(=O)=O)cc2)o1, the inhibition was 5.06% (inactive).
For Cc1ccc(/C=C/C(=O)Nc2ccncc2)o1, the inhibition was 26.1% (inactive).
For COc1ccc(NC(=O)/C=C/c2ccc(C)o2)cc1S(=O)(=O)N1CCOCC1, the inhibition was 22.6% (inactive).
Cc1cnc(NC(=O)/C=C/c2ccc(Br)o2)s1 was tested, and the inhibition was 20.7% (inactive).
In the case of Cc1ccc(/C=C/C(=O)Nc2nnc(C)s2)o1, the inhibition is reported as 30.1% (inactive).
For Cc1cc(-c2nnc(CCC(=O)N3CCN(Cc4cccc(F)c4)CC3)o2)c(C)o1, the inhibition was -7.15% (inactive).
In the case of COc1ccc(OC)c(CN2CCN(C(=O)c3cccs3)CC2)c1, the inhibition is reported as 1.09% (inactive).
COc1ccc(Oc2nc(-c3cccnc3)nc3ccccc23)cc1 was tested, and the inhibition was -18.5% (inactive).
CCC(OC(=O)c1nsc(Cl)c1Cl)C(=O)NC(C)(C)CC (centres undefined) was tested, and the inhibition was -6.48% (inactive).
In the case of CC(NC(=O)c1cccc(S(=O)(=O)N2CCN(Cc3ccccc3)CC2)c1)c1ccc(Cl)cc1 (centres undefined), the inhibition is reported as 3.65% (inactive).
With CCOC(=O)c1cn2nc(Oc3ccc(NC(C)=O)cc3)ccc2n1 the inhibition was -0.1% (inactive).
For CC(NC(=O)c1ccc2nc(Cc3cccc(Cl)c3)oc2c1)c1ccncn1 (centres undefined), the inhibition was 0.5% (inactive).
CN(C)C(=O)CCc1ccc2c3c([nH]c2c1)[C@]1(CCC2CCCC2)[C@@H](C(=O)N2CCOCC2)C[C@H](CC(=O)NCCC2=CCCCC2)C(=O)N1CC3 was tested, and the inhibition was 4.07% (inactive).
In the case of CCOc1ncccc1C(=O)OCC(=O)NC1CCCCCC1, the inhibition is reported as -6.35% (inactive).
Cc1cc(S(=O)(=O)Nc2ncnc3sccc23)ccc1F was tested, and the inhibition was 1.05% (inactive).
For CCOC(=O)C(C)/C(C)=N/NC(=O)CCC(=O)Nc1cc(C)ccc1C (centres undefined), the inhibition was 3.1% (inactive).
For CCOC(=O)c1nn(-c2ccccc2C)c(=O)c(C#N)c1C, the inhibition was 12.1% (inactive).
CCOC(=O)c1nc(C)n(-c2ccc(Cl)cc2Cl)n1 was tested, and the inhibition was 23.2% (inactive).
In the case of O=C(Oc1c(-c2ccccc2)oc2ccccc2c1=O)c1ccccc1, the inhibition is reported as -7.08% (inactive).
With Cc1ccc(-c2c(C(=O)Nc3ccccc3C)c(C)[nH]c(=S)c2C#N)o1 the inhibition was 17.8% (inactive).
N#Cc1c(-c2cccnc2)c2c([nH]c1=S)CCCC2 was tested, and the inhibition was 28.4% (inactive).
COc1ccc(-c2c3c([nH]c(=S)c2C#N)CCC3)cc1 was tested, and the inhibition was -9.25% (inactive).
With Cc1ccccc1NC(=O)c1c(C)[nH]c(=S)c(C#N)c1-c1ccc(Cl)cc1 the inhibition was -0.84% (inactive).
For COc1ccc(OC)c(-c2c3c([nH]c(=S)c2C#N)CCCC3)c1, the inhibition was -14.3% (inactive).
In the case of N#Cc1c(-c2ccc(Cl)cc2)c2c([nH]c1=S)CCCC2, the inhibition is reported as -9.58% (inactive).
In the case of CC(=O)OC1CC[C@@]2(C)C(CCC3C2CC(=O)[C@@]2(C)C3CC3CC(C)=CC(=O)C32)C1 (some centres undefined), the inhibition is reported as -1.09% (inactive).
For CC(Oc1ccccc1F)C(=O)NNC(=O)CCS(=O)(=O)c1ccccc1Cl (centres undefined), the inhibition was 3.79% (inactive).
CC1CC(C)(C)NC(=S)N1CCC(=O)N1CCc2ccccc2C1 (centres undefined) was tested, and the inhibition was -8.29% (inactive).
CC1(C)C(=O)NCCN1C(=O)CCC(=O)O was tested, and the inhibition was -4.36% (inactive).
Cc1ccc(CNC(=O)C2CC3Cn4c(nc5cc6ccccc6cc54)C3N2C)o1 (centres undefined) was tested, and the inhibition was 5.41% (inactive).
For O=C(CSc1ccc(-c2nc3ccccc3[nH]2)cn1)Nc1ccc(S(=O)(=O)N2CCCC2)cc1, the inhibition was -5.26% (inactive).
For O=C(CSc1nnc(NC(=O)c2cccc(Cl)c2)s1)NCC1CCCO1 (centres undefined), the inhibition was 3.82% (inactive).
In the case of CCOc1cc(N2CCOCC2)c(OCC)cc1NC(=O)COc1ccc2ccc(=O)oc2c1, the inhibition is reported as -0.33% (inactive).
COc1ccccc1C(c1nnnn1Cc1ccco1)N1CCN(c2cccc(C)c2C)CC1 (centres undefined) was tested, and the inhibition was 25.8% (inactive).
With O=C(c1cc(COc2ccc3ncccc3c2)on1)N1CCC[C@H]1CO the inhibition was 1.67% (inactive).
For COC(=O)C1CCCCN1C(=O)c1cc(COc2cccc3cccnc23)on1 (centres undefined), the inhibition was 4.07% (inactive).
In the case of COc1cccc(CNC(=O)CCCN2C(=O)C(c3ccccc3)Oc3cccnc32)c1OC (centres undefined), the inhibition is reported as -2.88% (inactive).
With CCOC(=O)C1=C(C)N(C2CCCCC2)C(=O)C1 the inhibition was -5.38% (inactive).
With COC(=O)\C(C(C)=O)=C(/C=C/C=C/N(C)C)N(C)C the inhibition was 27.9% (inactive).
COC(=O)/C(C(C)=O)=C(/C=C/C=C/N(C)C)N(C)C was tested, and the inhibition was 16.1% (inactive).
COCCNC(=O)c1cc(-c2ccncc2)nc2ccc(S(=O)(=O)N3CCOCC3)cc12 was tested, and the inhibition was -13.5% (inactive).
For CC1(C)[C@@H](O)CC[C@]2(C)[C@H]3C(=O)C=C4[C@@H]5C[C@@](C)(C(=O)O)CC[C@]5(C)CC[C@@]4(C)[C@]3(C)CC[C@@H]12, the inhibition was 27.5% (inactive).
For Cc1ccc(C2C(C#N)=C(N)Oc3cc(C)oc(=O)c32)o1 (centres undefined), the inhibition was -6.32% (inactive).
Cc1ccc([C@H]2C(C#N)=C(N)Oc3cc(C)oc(=O)c32)o1 was tested, and the inhibition was 1.59% (inactive).
For CCCCCC(=O)NNC1CC(=O)N(c2ccccc2)C1=O (centres undefined), the inhibition was -9.34% (inactive).
With C[C@H](N)c1nnc(SCc2ccc(Cl)cc2Cl)o1 the inhibition was 1.96% (inactive).
For CCN1C(C)=C(C)S/C1=C1\SC(=S)N(N)C1=O, the inhibition was 7% (inactive).
For Cn1cc(/C=N/NC(=O)c2cc3cc(Br)ccc3o2)c2ccccc21, the inhibition was -7.92% (inactive).
With O=C(O)Cn1cc(/C=N/NC(=O)c2cc3cc(Br)ccc3o2)c2ccccc21 the inhibition was 0.84% (inactive).
In the case of COc1ccc(Cl)cc1C(=O)NNC(=O)CSc1nnc2ccccn12, the inhibition is reported as -2.97% (inactive).
COC(=O)/C=C/C(=O)Nc1cccnc1 was tested, and the inhibition was 15.1% (inactive).
With O=C(/C=N/O)Nc1cccnc1 the inhibition was 28.5% (inactive).
With COc1c(OC(C)=O)ccc(/C=C/c2ccc3cccc(OCc4ccccc4)c3n2)c1[N+](=O)[O-] the inhibition was 5.7% (inactive).
With CCOc1c(OC(C)=O)ccc(/C=C/c2ccc3cccc(OC)c3n2)c1[N+](=O)[O-] the inhibition was 21.2% (inactive).
For O=C(CSCC(=O)c1ccccc1)Nc1ccccc1Cl, the inhibition was -5.7% (inactive).
For COc1ccc(C(=O)Nc2cccc(-c3nnc(-c4ccco4)o3)c2)cc1, the inhibition was -0.63% (inactive).
S=C(NCCN1CCOCC1)N/N=C/c1ccccc1 was tested, and the inhibition was 0.06% (inactive).
Oc1ccc(/C=N/NC(=S)NCCN2CCOCC2)c(O)c1 was tested, and the inhibition was 24.1% (inactive).
For CC(=O)NCCOc1ccc(C(=O)O)cc1, the inhibition was -5.42% (inactive).
For CCCCOC(=O)n1c(=O)oc2ccc(S(=O)(=O)N3CCCCC3)cc21, the inhibition was -5.83% (inactive).
In the case of O=[N+]([O-])c1cc(-c2ccccc2)cc([N+](=O)[O-])c1O, the inhibition is reported as -4.83% (inactive).
With O=C(O)c1cc([N+](=O)[O-])cc2ccccc12 the inhibition was -6.07% (inactive).
Cc1cc(Cl)c2oc(C(=O)N3CCN(c4cnccn4)CC3)c(C)c2c1 was tested, and the inhibition was 2.03% (inactive).
